Pf growth 48h: Primary qHTS for delayed death inhibitors of the malarial parasite plastid, 48 hour incubation | P. falciparum luciferase growth in erythrocytes, 48 h | Potency, µM (doses to about 28.7 µM), usual class: inhibitors | actives 5.9% (n = 310,000)
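Cell-based growth assay: transgenic P. falciparum expressing firefly luciferase, cultured in red cells within RPMI 1640 containing 0.5% w/v Albumax, 24 mM bicarbonate and gentamycin. A drop in luciferase activity indicates inhibition.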
AMA1-RON2 inh: qHTS for Inhibitors of AMA1-RON; Towards Development of Antimalarial Drug Lead: Primary Screen; AlphaScreen AMA1-biotinylated RON2 peptide binding; Potency, µM (doses to about 58.2 µM), usual class: inhibitors; actives 0.2% (n = 360,000); AID 720542, 2013; also: nearly all actives have a fitted effect of over 45% in size
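AMA1 (3D7) with his tag at 25 nM final met compounds first, then biotinylated RON2 peptide at 25 nM; detection used donor plus acceptor beads, 10 µg/mL apiece, read by AlphaScreen after 30 min at room temperature.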
CHX counter: Cycloheximide Counterscreen for Small Molecule Inhibitors of Shiga Toxin | cell reporter, cycloheximide protein synthesis inhibition counterscreen | max response, % | actives 12% (n = 300,000); in the data active = max response mostly above about 13%, no sharp cut-off; inactive = mostly below about 14%; also: read at 38.3 µM for the half of the compounds with a filed dose
Shiga inhibitor: A qHTS for Small Molecule Inhibitors of Shiga Toxin | Vero cells, Shiga toxin protein synthesis inhibition reporter | inhibition, % at 38.7 µM | actives 9.2% (n = 290,000) | AID 2315, 2010; in the data active = inhibition mostly above about 28%, no sharp cut-off; inactive = mostly below about 43%
Pf growth 96h: Primary qHTS for delayed death inhibitors of the malarial parasite plastid, 96 hour incubation | AID 504834, 2011 | Potency, µM (highest dose often 28.7 µM), most hits filed as inhibitors | actives 6.9% (n = 320,000) | P. falciparum luciferase reporter growth, 96 h
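Erythrocytes infected with luciferase-expressing P. falciparum were dispensed at 2% hematocrit and 0.05% parasitemia (final), then incubated with compounds 96 hours at 37 C in 5% CO2. Luminescence after detection reagent addition reported growth.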
HCV inh: qHTS Assay for Inhibitors of Hepatitis C Virus (HCV); Potency, µM (doses to about 41.8 µM), actives largely listed as inhibitors; Huh7.5.1 HCVcc-Cre infection, luciferase reporter, 44 h; actives 3.4% (n = 340,000)
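Luciferase read-out (15 sec integration) after a 15 min room-temperature substrate step quantifies HCVcc-Cre infection. Cells, 1,000 per well, had compound added 4 h post-plating, then virus at ~0.5 moi, and were cultured 44 h.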
Of the large screens only hits and unclear results are named; the others gave an inactive call. An excerpt weighted towards active compounds, which were near 21% of everything screened. Unless noted, calls follow the shape of the dose curve; as a rule, active = well fitted curve in the direction sought with a large enough effect; inconclusive = small, poorly fitted or top-dose-only effect, or another doubt; inactive = no such curve, though single readings can be large; an effect the other way counts as inactive or inconclusive.

O=C1C2C3C=CC(C4CC34)C2C(=O)N1/N=C/c1ccc([N+](=O)[O-])o1 (stereo not given)	CHX counter 22, HCV inh 11µM
O=C(CSc1nnc(-c2ccc(F)cc2)o1)c1ccc2c(c1)OCCO2	CHX counter 18.2 (no result: Pf growth 96h)
COc1ccc(-c2cc(C(F)(F)F)n3ncc(C(=O)N4CCCCC4c4cccnc4)c3n2)cc1 (stereo not given)	Pf growth 48h 2.94µM, HCV inh inconclusive
O=c1c2ccccc2sn1-c1ccc(Cl)cc1	none (no result: Pf growth 48h, CHX counter, Shiga inhibitor, Pf growth 96h, HCV inh)
CC(C)N(Cc1ccccc1)C(=O)CN1C(=O)COc2ccc(S(=O)(=O)NC3CCCC3)cc21	Pf growth 48h 5.2µM, Pf growth 96h inconclusive
O=C(CC1C(=O)NCCN1Cc1c(F)cccc1Cl)NCCCN1CCCC1=O (stereo not given)	Pf growth 96h inconclusive
Cc1ccc(-c2nnc(N)s2)cc1	CHX counter 43, Shiga inhibitor 66
O=C(Cc1cccs1)N1CCN(C(=O)C2CCCO2)CC1 (stereo not given)	none (no result: Pf growth 96h)
CCC/C(=N/Nc1ccc(Cl)cc1)c1cnnc(-c2ccccc2)n1	HCV inh 14.1µM (no result: Pf growth 48h, CHX counter, Shiga inhibitor, Pf growth 96h)
CCC(C)c1ccc(O)c(N)c1 (stereo not given)	Pf growth 48h inconclusive, Pf growth 96h inconclusive
COc1cccc(-c2c(C(=O)N/N=C(\C)c3cccnc3)nnn2-c2nonc2N)c1	none
Cc1[nH]c2c(C)cccc2c1CCNS(=O)(=O)c1cccc([N+](=O)[O-])c1	none
CCN1CCc2c(sc(NC(=O)c3ccc(S(=O)(=O)N(C)CC4CCCO4)cc3)c2C(N)=O)C1 (stereo not given)	Pf growth 48h inconclusive, Pf growth 96h 10µM
COCOCCn1cc(CN2CCS(=O)(=O)N(Cc3ccc(-c4ccc(Cl)c(Cl)c4)cc3)C(C)C2=O)nn1 (stereo not given)	none (no result: Pf growth 48h, CHX counter, Shiga inhibitor, Pf growth 96h, HCV inh)
CCN(CC)CCCCNc1ncc2cc(-c3cc(OC)cc(OC)c3)c(NC(=O)NC(C)(C)C)nc2n1	Pf growth 48h inconclusive, Pf growth 96h 9.3µM, HCV inh inconclusive
O=C(Nc1ccccc1C(=O)O)c1ccc(NC(=O)C2CC2)cc1	Pf growth 96h inconclusive
CCNC(=S)Nc1cc(C(=O)N2CCCC2)ccc1N1CCCC1	none
COc1ccc(CCNC(=O)C(=O)NCC2CCCO2)cc1 (stereo not given)	Pf growth 96h 4.1µM
CC12CCC(c3c(C(=O)N4CCOCC4)nn(-c4ccccc4)c31)C2(C)C (stereo not given)	Pf growth 48h inconclusive, Pf growth 96h 1.3µM
CCC(C)c1ccc(O)c(NC(=O)c2cncc(Br)c2)c1 (stereo not given)	Pf growth 48h 1µM, HCV inh inconclusive
Cc1cccc2cc3c(nc12)SC(=NCC1CCCO1)N(Cc1ccco1)C3 (stereo not given)	Pf growth 48h 4.1µM, CHX counter 20, HCV inh inconclusive
CC(=O)Nc1ccc(SC[C@H](Cc2ccccc2)N2CCN(CCc3ccccc3)CCC2=O)cc1	Pf growth 48h 8.3µM, Pf growth 96h 2.9µM
COc1ccc2nc(NC(=O)CCn3cccc3)sc2c1	CHX counter 16
Cc1ccc(NC(=O)N2CCC(C(=O)c3ccc(F)cc3)CC2)cc1	none
CC(C)C[C@@H]1O[C@H](C(C)C)Cc2[nH][nH]c(=O)c21	none (no result: Pf growth 48h, CHX counter, Shiga inhibitor, Pf growth 96h, HCV inh)
CCCC(=O)Nc1ccc2c(c1)COC2=O	none
COc1cccc(N2CC(C)Cn3c2nc2c3c(=O)[nH]c(=O)n2C)c1 (stereo not given)	none
CC[C@@H]1C=C(C)C[C@H](C)C[C@H](OC)[C@H]2O[C@@](O)(C(=O)C(=O)N3CCCC[C@H]3C(=O)O[C@H](/C(C)=C/[C@@H]3CC[C@@H](O)[C@H](OC)C3)[C@H](C)[C@@H](O)CC1=O)[C@H](C)C[C@@H]2OC	Pf growth 48h 2.33µM, Pf growth 96h 2.62µM (no result: AMA1-RON2 inh)
CN(Cc1ccc(C(C)(C)C)cc1)C(=O)C1CCN(C(=O)Nc2ccccc2)CC1	Pf growth 48h 10µM, Pf growth 96h 13µM, HCV inh inconclusive (no result: CHX counter, Shiga inhibitor)
COc1ccc([N+](=O)[O-])cc1NC(=O)Cc1ccc(Cl)cc1	Pf growth 96h 10µM, HCV inh 8.9µM
Clc1ccc2nc(-c3ccccc3)c(CC3CCCCC3)n2c1	none (no result: Pf growth 48h, CHX counter, Shiga inhibitor, Pf growth 96h, HCV inh)
O=C(CN(c1cccc(C(F)(F)F)c1)S(=O)(=O)c1ccc(Cl)c([N+](=O)[O-])c1)NCc1ccc(F)cc1	Pf growth 48h inconclusive, Pf growth 96h 14.7µM, HCV inh inconclusive
Cc1onc(-c2ccccc2Cl)c1C(=O)NC(=S)Nc1ccc(C(C)(C)C)cc1	Pf growth 48h inconclusive, Pf growth 96h 6.57µM
O=C(Nc1ccc(F)cc1)OCCOc1ccc([N+](=O)[O-])cc1	none
CCOC(=O)c1cnc2c(-c3ccccc3OC)c(C)nn2c1C	none
O=C(O)c1ccccc1SC1CC(=O)N(c2cccc3ccccc23)C1=O (stereo not given)	Pf growth 48h 2.1µM
COC(=O)[C@@]1(Cc2ccc(F)cc2)[C@H]2c3cc(C(=O)N4CCCC4)n(CCO)c3C[C@H]2CN1C(=O)c1ccccc1	Pf growth 48h 3.7µM, Pf growth 96h 6.6µM, HCV inh inconclusive
O=C(Nc1cccnc1)c1ccc(Cl)c(Cl)c1	Pf growth 48h inconclusive, CHX counter 24, Pf growth 96h 6.6µM (no result: Shiga inhibitor)
Cc1ccc2c(C)c(C(=O)N3CCN(C4CCS(=O)(=O)C4)CC3)oc2c1C (stereo not given)	CHX counter 18, Pf growth 96h inconclusive
COc1ccc(Nc2nc(C)cc(=O)[nH]2)cc1	Pf growth 96h inconclusive
COc1ccc(NS(=O)(=O)c2cc(NC(=O)c3ccc(=O)[nH]c3)ccc2C)cc1	none (no result: CHX counter, Shiga inhibitor)
COC(=O)c1ccc(COc2ccc(Cl)cc2)o1	CHX counter 20, Shiga inhibitor 75
CC(=O)N1CCN(S(=O)(=O)c2cccc(C(=O)NCCC3=CCCCC3)c2)CC1	Pf growth 96h 8.28µM (no result: CHX counter, Shiga inhibitor)
CN1CCN(S(=O)(=O)c2cccc(C(=O)NCCOc3ccccc3F)c2)CC1	none
CCOc1ccc(NC(=O)CSc2ccc(-c3cccnc3)nn2)cc1	Pf growth 96h 5.9µM
Cc1nonc1CN(C)C(=O)c1cc(COc2ccc(F)cc2Cl)on1	CHX counter 45.5, Shiga inhibitor 57.5
CCOc1cc(-c2ccccc2)nc2c1CN(S(=O)(=O)c1ccc(C)cc1)C(c1cccc(Cl)c1)C2 (stereo not given)	none (no result: Pf growth 48h, CHX counter, Shiga inhibitor, Pf growth 96h, HCV inh)
COc1ccc(C(=O)NC2CC2)cc1OC1CCN(Cc2cc(C)c(C)cc2C)CC1	Pf growth 48h inconclusive, Pf growth 96h inconclusive, HCV inh inconclusive

Assay outcomes deposited in PubChem BioAssay by National Center for Advancing Translational Sciences (NCATS).
